HCV inh: qHTS Assay for Inhibitors of Hepatitis C Virus (HCV); Huh7.5.1 HCVcc-Cre infection, luciferase reporter, 44 h; Potency, µM (highest dose often 41.8 µM), inactives show at the top dose activity change, negative = inhibition, actives largely listed as inhibitors; 3.4% of 340,000 active; AID 651820, 2012; active = well fitted inhibition curve with a large enough effect; inconclusive = small, poorly fitted or top-dose-only effect, or another doubt; inactive = no such curve, though single readings can be large or run the other way; note: potency is the fitted concentration of half-maximal effect; % is set by controls: 0 for no effect and ±100 for the full control effect
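Luciferase read-out (15 sec integration) after a 15 min room-temperature substrate step quantifies HCVcc-Cre infection. Cells, 1,000 per well, had compound added 4 h post-plating, then virus at ~0.5 moi, and were cultured 44 h.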
LASV entry inh: qHTS for Inhibitors of binding or entry into cells for Lassa Virus; Lassa virus pseudotype entry inhibition, cell reporter; Potency, µM (highest dose often 37.9 µM), for the others: at the highest dose activity change, negative = inhibition, actives largely listed as inhibitors; 1.2% of 300,000 active; AID 540256, 2011; calls by dose curve; tested in HEK293 cells; note: potency is the fitted concentration of half-maximal effect; % is set by controls: 0 for no effect and ±100 for the full control effect; nearly all actives have a fitted effect of over 50% in size
SARS PLpro yeast: qHTS of Yeast-based Assay for SARS-CoV PLP | 0.19% of 330,000 active | Potency, µM (series often up to 32.9 µM), without a hit: at the top dose activity, positive = growth rescue, actives largely listed as activators | S. cerevisiae expressing SARS-CoV PLpro, growth rescue; calls by dose curve; note: potency is the fitted concentration of half-maximal effect; 0% is about no effect; nearly all actives have a fitted effect of over 55% in size
HCMV inh: qHTS Assay for inhibitors of the human cytomegalovirus (HCMV). HFF cells, HCMV-luciferase reporter, 72 h; active compounds read low. activity change, negative = inhibition, % at 57.5 µM. 4.5% of 410,000 active. AID 1259415, 2018; in the data active = activity change below about -60%; inconclusive = no clear call, values can overlap the other calls; inactive = above about -39%; note: % is set by controls: 0 for no effect and ±100 for the full control effect
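Human foreskin fibroblasts infected with luciferase-reporter HCMV at MOI 1 PFU/cell, compounds at two doses. Luciferase measured 72 h post infection; normalized to buffer-only basal and Salinomycin (10uM) controls.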
MARV entry inh: qHTS for inhibitors of binding or entry into cells for Marburg Virus; AID 540276, 2011; Potency, µM (highest dose often 37.8 µM), without a hit: at the top dose activity change, negative = inhibition, hits mostly inhibitors; 1.8% of 300,000 active; Marburg virus pseudotyped entry inhibition, cell reporter; calls by dose curve; tested in HEK293 cells; note: potency is the fitted concentration of half-maximal effect; % is set by controls: 0 for no effect and ±100 for the full control effect
FMDV antiviral: High Throughput Screening for Foot and Mouth Disease Virus Antivirals; 1.2% of 410,000 active; Potency, µM (highest dose often 57.9 µM), inactives show top-dose activity change, negative = inhibition, hits mostly inhibitors; AID 1159524, 2015; FMDV antiviral cell-based qHTS; calls by dose curve; tested in HEK293T cells; note: read-out not given here; potency is the fitted concentration of half-maximal effect; % is set by controls: 0 for no effect and ±100 for the full control effect; nearly all actives have a fitted effect of over 45% in size
An asterisk follows results filed as active; ? = inconclusive; . = not tested or not shown; [ ] = remark or other dose. Rows were chosen to be rich in hits. Some 8% of all compounds tested hit in one or more screens of this group.

SMILES	HCV inh	LASV entry inh	SARS PLpro yeast	HCMV inh	MARV entry inh	FMDV antiviral
CCOC(=O)c1c(C)[nH]c(C)c1C(=O)COc1ccc(NC(=O)c2ccco2)cc1	-14%	-19%	0%	-64*	-2%	-28%
CN(N)c1nc(-c2ccccc2)nnc1C(F)(F)F	-14%	14%	-11%	-105*	-5%	0%
CC(C)=CCC12CC3[C@@H](O)C(C(=O)c4ccccc4)(C1=O)C(=O)C(CC=C(C)C)(C2=O)C3(C)C (stereo partly drawn)	.	?	.	.	-26%[14.2 µM]	.
COc1cc(CCN2C(=O)NC(c3cccc(C(F)(F)F)c3)C(C(C)=O)=C2C)cc(OC)c1OC (stereo not drawn)	.	1%[14.3 µM]	.	.	5%[14.2 µM]	.
OCC1(CCOc2ccccc2)CCN(Cc2ccccc2OC(F)F)CC1	16%	7%[46.1 µM]	?	-4	?	5%
CC(C)Cn1c(SC(C)C(=O)Nc2ccc3c(c2)OCCO3)nc2ccccc2c1=O (stereo not drawn)	-17%	12µM*	-1%	?	?	.
COc1ccc(C(CC(=O)N2CCCC(C)C2)c2c(OC)cc(OC)c3ccc(=O)oc23)cc1 (stereo not drawn)	11µM*	.	0%	-32	.	7%
Cc1nn2c(NCc3ccccn3)cc(C(C)C)nc2c1-c1ccccc1	4µM*	.	1%	-98*	.	-27%
Cc1nnc(SCC(=O)NC2CCCCC2)n1-c1ccccc1	.	.	.	-37	.	-9%
Cc1c(Cl)cccc1NC(=O)Cn1cnc2nc3c(cc2c1=O)CCCC3	.	15%[46.1 µM]	.	23	.	-14%
Cc1ccc(C(=O)Nc2cccc(C(=O)O)c2)cc1	15%	5.8µM*	-6%	-1	?	2µM*
CC(Oc1ccc2c(c1)c1ccnc3c4ccccc4c(=O)n2c13)C(=O)NCCN1CCOCC1 (stereo not drawn)	11µM*	.	-10%	-90*	.	-25%
CCc1nn(C(C)C(=O)NCCN2CCCCCC2)c(=O)c2cc3occc3n12 (stereo not drawn)	?	-5%[46.1 µM]	3%	-19	?	-6%
COc1ccc2cc(CNCc3ccccc3C(F)(F)F)c(N3CCCC(CO)C3)nc2c1 (stereo not drawn)	.	.	.	.	.	11%
COc1cc2c(c(OC)c1OC)-c1ccc(NC(=O)c3ccc(F)cc3)c(=O)cc1[C@@H](NC(C)=O)CC2	?	.	2%	-22	.	?
COc1ccccc1-c1c(C#N)c(N)nc2c1CCc1ccccc1-2	?	?	-62%	17	?	32µM*
C/C(=N\NC(=O)c1cccc2ccccc12)c1cccnc1	-7%	0%[46.1 µM]	3%	2	-17%[46.1 µM]	-2%
COc1cccc(/C=N/Nc2nc(N3CCCC3)nc(N3CCCC3)n2)c1O	-29%	16%	1%	-35	26µM*	.
CCOc1ccc(OCC)c(NC(=O)CN2CCN(c3cccc(C)c3)C(C)C2)c1 (stereo not drawn)	8.9µM*	?	2%	-7	?	?
COc1cccc(CN(C)CC(=O)Nc2cc(S(=O)(=O)N3CCCC3)ccc2Cl)c1OC	2.8µM*	?	3%	-33	?	?
O=[N+]([O-])c1ccc(Nc2ccccc2O)c([N+](=O)[O-])c1	.	.	.	?	.	-28%
O=C1c2cccc3cccc(c23)C(=O)C1(O)O	-26%	-24%	.	-69*	?	22µM*
CCn1nc(C(=O)Nc2nc(-c3ccccn3)cs2)c2ccccc2c1=O	?	.	-11%	-10	.	-2%
CCc1ccc(NC(=O)c2ccc(F)c(S(=O)(=O)N(C)C3CCCCC3)c2)cc1	.	?	.	-98*	.	?
COc1ccc(CN(Cc2ccco2)c2cnc(S(C)(=O)=O)nc2C(=O)Nc2ccc(F)cc2)cc1	.	-23%[46.1 µM]	.	4	-25%[46.1 µM]	5%
SMILES	HCV inh	LASV entry inh	SARS PLpro yeast	HCMV inh	MARV entry inh	FMDV antiviral
CN1C(=O)C(CCC(N)=O)NC1=S (stereo not drawn)	16%	8%	2%	-30	14%[14.2 µM]	-11%
COc1cc(C(=O)OCc2cc(=O)n3ccsc3n2)cc(OC)c1OC	.	-25%[46.1 µM]	.	0	.	-25%
Cc1c(C(=O)Nc2ccc(F)cc2)oc2ccc(S(=O)(=O)N3CCC4(CC3)OCCO4)cc12	4.5µM*	?	-2%	-63*	5.8µM*	22µM*
CCOC(=O)c1cnn(-c2cccc(Cl)c2)c1C1CCN(C(=O)OC(C)(C)C)CC1	.	?	.	1	6%[46.1 µM]	?
Fc1cccc(F)c1/C=N/NC(=S)Nc1cccnc1	?	5%	3%	?	-8%[46.1 µM]	7%
CCOc1ccc(NC(=O)c2cc(=O)c3cc(CC)ccc3o2)cc1	.	10%[46.1 µM]	.	-14	?	7%
CCCC(=O)Nc1ccc(C(=O)NNC(=S)NC(=O)c2cccs2)cc1	-16%	2%	-6%	-22	-20%	.
COc1cccc(C2C(C(=O)Nc3cccnc3)=C(C)Nc3nc(SCc4ccccc4)nn32)c1 (stereo not drawn)	.	-25%[46.1 µM]	.	1	25%[46.1 µM]	-15%
COc1ccc(/C=C/C(=O)c2ccc(OC)cc2OC)c(OC)c1	?	.	-4%	-76*	.	2%
CC(C)(C)c1ccc(OCCOc2ccc(C(C)(C)C)cc2NC=O)c(NC=O)c1	10µM*	.	-1%	?	.	?
Cn1nnnc1Sc1ncnc2scc(-c3ccc[nH]3)c12	.	.	-4%	-98*	.	?
COc1ccc(NC(=O)N[C@H]2CC[C@@]34CCCN3C(=O)CCC[C@H]4C2Cc2ccccc2)cc1 (stereo partly drawn)	.	.	.	5	.	.
CC(C)C(=O)NCC1CCC2(CCN(Cc3ccc(-c4ccccc4Cl)o3)CC2)O1 (stereo not drawn)	.	.	.	.	.	-1%
COc1cc(OC)cc(C(=O)NNC(=O)c2ccccn2)c1	?	?	22%	-98*	?	-7%
COc1ccccc1N1CCN(C(=O)c2cccc(S(=O)(=O)N3c4ccccc4CC3C)c2)CC1 (stereo not drawn)	10µM*	?	.	-35	?	-26%
CN(C)CC(C)(O)c1ccc2c(c1)CN(Cc1cccn1-c1ncccn1)CCO2 (stereo not drawn)	.	.	.	.	.	-10%
Cc1ccc(NC(=O)CC2Nc3cc(C)c(C)cc3NC2=O)c(C)c1 (stereo not drawn)	.	4%[46.1 µM]	.	36	4%[46.1 µM]	-12%
COc1cc(/C=C/c2nc(C#N)c(NC3CCCCC3)o2)cc(OC)c1OC	.	-8%[46.1 µM]	.	140	?	-1%
O=C(c1cccs1)N1C[C@@H](O)[C@@H](n2cc(-c3ccc(F)cc3)nn2)C[C@@H]1c1ccc(Cl)cc1	.	-13%[46.1 µM]	.	.	.	.
